PubChem BioAssay AID434961 (Broad Institute, 2010)
Hit rate of the full screen: of about 7,700 compounds, about 15 (0.2%) were called active. Roughly 6% stayed inconclusive and do not appear here.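 Rule for the calls: active = more than half of replicate wells with inhibition above about 18% (limit read from the data, passing the limit was not always enough); inconclusive = exactly half of replicate wells above that limit; inactive = fewer than half of replicates above it.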 The entries come from a sample that favours actives as a whole.

Target: Regulator of chromosome condensation (Homo sapiens) + GTP-binding nuclear protein Ran (Homo sapiens) + Importin subunit beta-1 (Homo sapiens) (UniProt P18754+P62826+Q14974)
Assay: RanGTP/importin-beta interaction disruptors – biochemical, CFP-Ran/YFP-importin-beta FRET, RCC1, cell-free, primary screen (AID 434961);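 note: 0% = DMSO wells and 100% inhibition = RanGDP control wells on each plate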
Conditions: active compounds read high, concentration not given here

inhibition, inactive:
C[C@H]1CCCCO[C@H](CN(C)Cc2ccc(C(=O)O)cc2)[C@@H](C)CN([C@@H](C)CO)C(=O)c2cc(NC(=O)Nc3ccc(F)cc3)ccc2O1 5.7%, C[C@H](CO)N1C[C@H](C)[C@@H](CN(C)C(=O)Nc2ccc(F)cc2)Oc2c(NS(=O)(=O)c3ccc(Cl)cc3)cccc2C1=O 2.75%, Cc1noc(C)c1NC(=O)Nc1ccc2c(c1)CC(=O)N([C@@H](C)CO)C[C@H](C)[C@@H](CN(C)S(=O)(=O)c1cccs1)O2 0.0231%, Cc1noc(C)c1NC(=O)N(C)C[C@@H]1Oc2ccc(N(C)C)cc2CC(=O)N([C@H](C)CO)C[C@@H]1C 1.55%, C[C@@H]1CN([C@@H](C)CO)C(=O)c2cccc(NC(=O)c3cnccn3)c2O[C@H]1CN(C)C(=O)NC1CCCCC1 0.00388%, C[C@H]1CCCCO[C@H](CN(C)C(=O)CCC(F)(F)F)[C@@H](C)CN([C@@H](C)CO)C(=O)c2cc(NC(=O)CCC(F)(F)F)ccc2O1 4.31%, Cc1ccc(S(=O)(=O)Nc2ccc3c(c2)CC(=O)N([C@H](C)CO)C[C@H](C)[C@@H](CN(C)Cc2ccncc2)O3)cc1 0.0587%, C[C@@H]1CN([C@@H](C)CO)C(=O)c2cc(NC(=O)C3CC3)ccc2O[C@@H]1CN(C)C(=O)Nc1ccccc1 -1.01%, C[C@@H]1CN([C@H](C)CO)C(=O)c2cccc(NC(=O)c3ccc(-c4nccs4)cc3)c2O[C@@H]1CN(C)C(=O)Nc1ccccc1 -1.55%, C[C@H]1CN([C@@H](C)CO)C(=O)c2cccc(NC(=O)c3ccc(-c4nccs4)cc3)c2O[C@@H]1CN(C)C(=O)Nc1ccccc1 0.856%, C[C@@H]1CN([C@@H](C)CO)C(=O)c2cccc(NS(C)(=O)=O)c2O[C@@H]1CN(C)Cc1ccncc1 0.304%, CNC[C@H]1OCCCC[C@@H](C)Oc2ccc(N)cc2C(=O)N([C@H](C)CO)C[C@@H]1C 7.03%, C[C@H]1CCCCO[C@H](CN(C)Cc2ccc3c(c2)OCO3)[C@@H](C)CN([C@@H](C)CO)C(=O)c2cc(NC(=O)CCCN(C)C)ccc2O1 -3.94%, C[C@@H]1CN([C@@H](C)CO)C(=O)c2cc(NS(=O)(=O)c3ccccc3)ccc2O[C@@H](C)CCCCO[C@H]1CN(C)Cc1ccncc1 -2.17%, COc1ccc(CN(C)C[C@H]2Oc3ccc(NC(=O)Nc4ccc(C(F)(F)F)cc4)cc3C(=O)N([C@H](C)CO)C[C@H]2C)cc1 -1.47%, C[C@@H]1CCCCO[C@@H](CN(C)S(=O)(=O)c2ccccc2)[C@@H](C)CN([C@@H](C)CO)C(=O)c2cc(NS(C)(=O)=O)ccc2O1 1.15%, CC(C)NC(=O)N(C)C[C@@H]1Oc2c(NC(=O)C3CCOCC3)cccc2C(=O)N([C@H](C)CO)C[C@H]1C -0.0599%, C[C@@H]1CCCCO[C@@H](CN(C)S(=O)(=O)c2ccc(F)cc2)[C@@H](C)CN([C@@H](C)CO)C(=O)c2cc(NC(=O)C3CCCCC3)ccc2O1 2.57%, COc1ccc(CN(C)C[C@H]2Oc3ccc(NC(=O)Cc4cn(C)c5ccccc45)cc3C(=O)N([C@H](C)CO)C[C@H]2C)cc1 -2.11%, C[C@H]1CN([C@@H](C)CO)C(=O)c2cc(NC(=O)CCC(F)(F)F)ccc2O[C@H]1CN(C)C(=O)Nc1ccccc1 1.36%, COc1ccc(S(=O)(=O)Nc2cccc3c2O[C@H](CN(C)Cc2ccc4c(c2)OCO4)[C@@H](C)CN([C@@H](C)CO)C3=O)cc1 1.75%, C[C@@H]1CN([C@@H](C)CO)C(=O)c2cccc(NS(C)(=O)=O)c2O[C@H]1CN(C)S(=O)(=O)c1cn(C)cn1 0.88%, C[C@H](CO)N1C[C@H](C)[C@H](CN(C)Cc2ccc3c(c2)OCO3)Oc2ccc(NC(=O)Nc3ccc(F)cc3)cc2CC1=O 1.05%, Cc1noc(C)c1S(=O)(=O)N(C)C[C@@H]1Oc2ccc(NC(=O)C3CCCCC3)cc2CC(=O)N([C@@H](C)CO)C[C@@H]1C -3.61%, Cc1noc(C)c1NC(=O)Nc1ccc2c(c1)C(=O)N([C@H](C)CO)C[C@H](C)[C@@H](CN(C)C(=O)Nc1c(C)noc1C)OCCCC[C@@H](C)O2 0.0737%, Cc1noc(C)c1S(=O)(=O)Nc1cccc2c1O[C@@H](CN(C)Cc1ccc(C(F)(F)F)cc1)[C@@H](C)CN([C@@H](C)CO)C2=O -1.54%, CNC[C@@H]1Oc2ccc(NC(=O)Nc3ccc4c(c3)OCO4)cc2CC(=O)N([C@@H](C)CO)C[C@@H]1C -0.999%, C[C@H]1CN([C@@H](C)CO)C(=O)c2cccc(NS(=O)(=O)c3ccc(Cl)cc3)c2O[C@H]1CN(C)Cc1ccncc1 -0.815%, C[C@@H]1CN([C@H](C)CO)C(=O)CCCn2cc(nn2)CO[C@H]1CN(C)C(=O)Nc1cccc2ccccc12 -3.4%, Cc1noc(C)c1NC(=O)N(C)C[C@@H]1Oc2ccc(NS(=O)(=O)c3cccs3)cc2C(=O)N([C@H](C)CO)C[C@@H]1C -1.63%, Cc1noc(C)c1NC(=O)Nc1ccc2c(c1)CC(=O)N([C@H](C)CO)C[C@@H](C)[C@H](CN(C)S(=O)(=O)c1ccccc1)O2 0.923%, C[C@@H]1CN([C@H](C)CO)C(=O)c2cc(NC(=O)C3CC3)ccc2O[C@H]1CN(C)Cc1ccc(Cl)c(Cl)c1 0.993%, COc1ccc(S(=O)(=O)N(C)C[C@H]2Oc3ccc(NC(=O)Nc4ccc(C(F)(F)F)cc4)cc3CC(=O)N([C@@H](C)CO)C[C@@H]2C)cc1 3.32%, C[C@@H]1CN([C@H](C)CO)C(=O)c2cc(NS(=O)(=O)c3cn(C)cn3)ccc2O[C@@H](C)CCCCO[C@@H]1CN(C)C -0.00982%, C[C@@H]1CN([C@@H](C)CO)C(=O)Cc2cc(NS(=O)(=O)c3cn(C)cn3)ccc2O[C@@H]1CN(C)C(=O)Nc1ccc(F)cc1 -4.41%, C[C@H](CO)N1C[C@H](C)[C@H](CN(C)C(=O)Nc2ccccc2)Oc2ccc(NC(=O)Cc3cn(C)c4ccccc34)cc2CC1=O 2.8%, C[C@H](CO)N1C[C@H](C)[C@H](CN(C)S(=O)(=O)c2cn(C)cn2)OCCCC[C@H](C)Oc2ccc(NC(=O)CCCN(C)C)cc2C1=O 1.98%, C[C@@H]1CCCCO[C@@H](CN(C)C(=O)c2ccncc2)[C@@H](C)CN([C@@H](C)CO)C(=O)c2cc(NS(=O)(=O)c3cccs3)ccc2O1 -2.75%, COc1ccc(CN(C)C[C@@H]2OCCCC[C@H](C)Oc3ccc(NC(=O)Nc4c(C)noc4C)cc3C(=O)N([C@H](C)CO)C[C@@H]2C)cc1 0.0847%, C[C@@H]1CN([C@H](C)CO)C(=O)c2cc(NS(=O)(=O)c3ccccc3)ccc2O[C@@H](C)CCCCO[C@@H]1CN(C)Cc1ccc2c(c1)OCO2 -2.27%, C[C@@H]1CCCCO[C@@H](CN(C)C(=O)CCCN(C)C)[C@H](C)CN([C@@H](C)CO)C(=O)c2cc(N(C)C)ccc2O1 1.1%, C[C@@H]1CCCCO[C@@H](CN(C)Cc2ccccc2)[C@@H](C)CN([C@H](C)CO)C(=O)c2cc(N(C)C)ccc2O1 -4.07%, Cc1noc(C)c1S(=O)(=O)Nc1ccc2c(c1)CC(=O)N([C@H](C)CO)C[C@@H](C)[C@@H](CN(C)C(=O)NC(C)C)O2 -4.94%, C[C@@H]1CCCCO[C@@H](CN(C)S(=O)(=O)c2cn(C)cn2)[C@H](C)CN([C@@H](C)CO)C(=O)c2cc(NC(=O)c3ccccc3)ccc2O1 1.13%, Cc1noc(C)c1S(=O)(=O)Nc1ccc2c(c1)CC(=O)N([C@@H](C)CO)C[C@@H](C)[C@H](CN(C)C(=O)Nc1ccc(F)cc1)O2 -0.469%, COc1ccc(NC(=O)N(C)C[C@@H]2Oc3ncc(C#Cc4ccccc4)cc3C(=O)N([C@H](C)CO)C[C@@H]2C)cc1 2.4%, C[C@@H]1CN([C@H](C)CO)C(=O)c2cc(NC(=O)c3ccncc3)ccc2O[C@@H]1CN(C)C 0.131%, CNC[C@H]1Oc2c(cccc2N(C)C)C(=O)N([C@H](C)CO)C[C@H]1C -1.15%, C[C@@H]1CN([C@@H](C)CO)C(=O)c2cc(NS(C)(=O)=O)ccc2O[C@@H](C)CCCCO[C@@H]1CN(C)C(=O)Cc1ccccc1 -3.41%, C[C@H]1CN([C@@H](C)CO)C(=O)c2cccc(NS(=O)(=O)c3cn(C)cn3)c2O[C@@H]1CN(C)C 0.914%, Cc1noc(C)c1NC(=O)N(C)C[C@@H]1Oc2ccc(NC(=O)Cc3ccccc3)cc2C(=O)N([C@@H](C)CO)C[C@H]1C 6.07%, C[C@H](CO)N1C[C@H](C)[C@H](CN(C)CC2CC2)Oc2c(NC(=O)c3ccc(-c4nccs4)cc3)cccc2C1=O -0.371%, C[C@@H]1CCCCO[C@@H](CN(C)Cc2ccncc2)[C@H](C)CN([C@@H](C)CO)C(=O)c2cc(NS(C)(=O)=O)ccc2O1 -2.5%, C[C@H](CO)N1C[C@H](C)[C@H](CN(C)C(=O)CCCN(C)C)OCCCC[C@H](C)Oc2ccc(NC(=O)Nc3cccc4ccccc34)cc2C1=O 2.28%, C[C@H](CO)N1C[C@H](C)[C@H](CN(C)Cc2ccc(Cl)c(Cl)c2)Oc2c(NS(=O)(=O)c3cn(C)cn3)cccc2C1=O -0.00607%, C[C@@H]1CCCCO[C@H](CN(C)C)[C@H](C)CN([C@H](C)CO)C(=O)c2cc(NC(=O)Nc3ccc4c(c3)OCO4)ccc2O1 7.53%
